Data taken from PubChem BioAssay (Tox21).
A structure can be active in one record and inactive in another. Activity calls are given as the source filed them. A call without a number means that no potency is given here. The call rests on the fitted dose curve; in most records, active means well fitted cell-killing curve with a large enough effect in the repeat runs; inconclusive means weak or mixed curves, or effect the other way; inactive means flat fitted curve, though single readings scatter.

experiment: qHTS assay to identify small molecule HDAC inhibitors - cell viability counter screen (AID 1259365); details: HCT-116 viability, CellTiter-Glo ATP luminescence, 2 h; series mostly up to 92.4 µM; further: nearly all actives have a fitted effect of over 50% in size
Text: U.S. Tox21 Program National Center for Advancing Translational Sciences [NCATS] NIH Chemical Genomics Center [NCGC] U.S. Environmental Protection Agency [EPA] National Institutes of Environmental Health Sciences [NIEHS] National Toxicology Program [NTP] U.S. Food and Drug Administration [FDA] Tox21 Assay Overview: Histone deacetylases (HDACs) are a group of epigenetic enzymes that regulate gene expression by histone deacetylation. HDACs are capable of introducing epigenetic modifications and such aberrations contribute to the onset and progression of several human diseases, thus making HDACs a popular therapeutic target. For identifying endogenous class I/II HDAC inhibitors a homogenous, luminogenic HDAC I/II cell based assay was used to measure the relative activity of class I and II HDACs from cells. Wild type HCT-116 cells were used to screen Tox21 compound libraries for identifying class I/II HDAC inhibitors.
Tox21 Assay Protocol Summary: HCT-116 cells were dispensed at 1,500 per well in 5uL of culture medium into white solid bottom 1536-well plates (Greiner Bio-One, Monroe, NC) using a Multidrop Combi (Thermo Scientific, Waltham, MA) dispenser. The assay plates were incubated at 37 C and 5% CO2 for an overnight, and then 23nL of compounds dissolved in DMSO and positive control were transferred using a Pintool station (Wako, San Diego, CA). The assay plates were incubated at 37C and 5% CO2 for 2hr. After compound treatment, 4uL of CellTiter-Glo reagent (Promega Corporation, Madison, WI) was added to each well of the assay plates using Flying Reagent Dispenser (FRD, Aurora Discovery, San Diego, CA) and incubated the assay plates at room temperature for 30min. The luminescence signal was quantified using a ViewLux plate reader (Perkin Elmer, Shelton, CT).
Potency means the concentration at half of the fitted maximal effect.

SMILES	Potency
C#CC(C)(CC)OC(=O)c1ccccc1C(=O)O (stereo not given)	inactive
c1cc(C(c2ccc(OCC3CO3)cc2)C(c2ccc(OCC3CO3)cc2)c2ccc(OCC3CO3)cc2)ccc1OCC1CO1 (stereo not given)	inactive
N[C@@H]1CONC1=O	inactive
Cc1cccc(O)c1C	inactive
NC(=Nc1ccccc1)Nc1ccccc1	inactive
C=CC(=O)OCCCCCCCC	inactive
Cc1cc(OCCOCC[N+](C)(C)Cc2ccccc2)ccc1C(C)(C)CC(C)(C)C	inactive
CCN(CC)CCOc1ccc(/C(=C(\Cl)c2ccccc2)c2ccccc2)cc1	inactive
CC[C@]1(O)C[C@@H]2CN(CCc3c([nH]c4ccccc34)[C@@](C(=O)OC)(c3cc4c(cc3OC)N(C)[C@H]3[C@@](O)(C(=O)OC)[C@H](OC(C)=O)[C@]5(CC)C=CCN6CC[C@]43[C@@H]65)C2)C1	inactive
CC(C)CCOC(=O)c1ccc(N(C)C)cc1	inactive
O=C(O)c1cccc(C(=O)O)c1	inactive
CCC(=O)/C=C/C1C(C)=CCCC1(C)C (stereo not given)	inactive
CCCCCCCCCCCC[N+](C)(C)C	inactive
O=C(O)Cn1cnnn1	inactive
CC(=O)CC(=O)Nc1ccc2[nH]c(=O)[nH]c2c1	inactive
COc1cc(C(=S)N2CCOCC2)ccc1O	inactive
CC(N)=O	inactive
CCC(C)(Oc1ccc(C2(c3ccc(OC(C)(CC)C(=O)O)cc3)CCCCC2)cc1)C(=O)O (stereo not given)	inactive
O=C(O)c1cc(Cl)cc(Cl)c1	inactive
O=C(Oc1ccccc1)c1ccccc1O	inactive

SMILES	Potency
Cc1cc(C(C)(C)C)c(O)c(C(C)(C)C)c1	inactive
CNCCC(Oc1ccc(C(F)(F)F)cc1)c1ccccc1 (stereo not given)	inactive
CC(=O)OCC1=C(C(=O)O)N2C(=O)[C@@H](NC(=O)Cc3cccs3)[C@H]2SC1	inactive
O=C1Nc2ccccc2C1(c1ccc(O)cc1)c1ccc(O)cc1	inactive
C/C=C/c1ccc(OCC)c(O)c1	inactive
Cc1ccc(-c2cc(C(F)(F)F)nn2-c2ccc(S(N)(=O)=O)cc2)cc1	inactive
CCN(CC)C(=O)Nc1ccc(OCC(O)CNC(C)(C)C)c(C(C)=O)c1 (stereo not given)	inactive
Nc1ccc(O)cc1	inactive
CC(C)(O)CCC(C)(C)O	inactive
CCCCOCCOC(=O)c1ccccc1C(=O)OCCOCCCC	inactive
NCCCCCC(=O)O	inactive
c1ccc2n[nH]nc2c1	inactive
CC1=CC(=O)c2ccccc2C1=O	68.6 µM (active) and inactive
C=CS(=O)(=O)O	inactive
NC12CC3CC(CC(C3)C1)C2	inactive
CC(C)(c1ccccc1)c1ccc(Nc2ccc(C(C)(C)c3ccccc3)cc2)cc1	inactive
CCc1cc(C(C)(C)C)c(O)c(C(C)(C)C)c1	inactive
C1COC(NC(C2CC2)C2CC2)=N1	inactive
Cc1cccc2n[nH]nc12	inactive
CCn1cc(C(=O)O)c(=O)c2cc(F)c(N3CCNC(C)C3)c(F)c21 (stereo not given)	inactive
